Reference: PubChem BioAssay AID1851 (National Center for Advancing Translational Sciences (NCATS), 2009)
Among all 16,000 compounds or so, about 5,700 (36%) were called active. Another 24% or so got no clear call; they are omitted. The call rests on the fitted dose curve; in most records, active means well fitted curve in the direction sought with a large enough effect; inconclusive means small, poorly fitted or top-dose-only effect, or effect the other way; inactive means no such curve, though single readings can be large or run the other way. The list shows a part of the results.

Target: Cytochrome P450 1A2 (Homo sapiens) (UniProt P05177)
Test: Cytochrome panel assay with activity outcomes
Conditions: recombinant CYP, pro-luciferin dealkylation, luminescence, p450-cyp1a2; series mostly up to 57.1 µM
On the % scale 0 is the no-effect control and ±100 the full control effect.

Cytochrome P450 1A2 (Homo sapiens), sequence (P05177 whole entry, looked up): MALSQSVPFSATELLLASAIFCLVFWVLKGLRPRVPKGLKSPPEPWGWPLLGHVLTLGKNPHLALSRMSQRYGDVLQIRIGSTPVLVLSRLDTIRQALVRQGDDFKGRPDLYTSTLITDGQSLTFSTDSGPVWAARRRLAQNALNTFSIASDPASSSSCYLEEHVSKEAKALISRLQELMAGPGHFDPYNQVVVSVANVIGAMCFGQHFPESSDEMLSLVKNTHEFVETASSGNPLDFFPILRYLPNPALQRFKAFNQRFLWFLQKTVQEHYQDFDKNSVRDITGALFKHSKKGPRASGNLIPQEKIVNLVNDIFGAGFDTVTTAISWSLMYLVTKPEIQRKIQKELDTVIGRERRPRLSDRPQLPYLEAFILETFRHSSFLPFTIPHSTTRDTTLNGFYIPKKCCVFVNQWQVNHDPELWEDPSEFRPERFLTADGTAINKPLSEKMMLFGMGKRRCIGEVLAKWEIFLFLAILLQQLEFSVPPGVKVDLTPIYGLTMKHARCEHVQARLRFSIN

SMILES | AC50 | activity, negative = inhibition
CCC1(C)CC(=O)NC(=O)C1 |  | -2.91% [at 25.6 µM] (inactive)
CNCC/C=C\c1cccnc1 | inactive | 
C=CCN1CC[C@@]23c4c5ccc(O)c4O[C@H]2/C(=N\N=C2/CC[C@@]4(O)[C@H]6Cc7ccc(O)c8c7[C@@]4(CCN6CC=C)[C@@H]2O8)CC[C@]3(O)[C@@H]1C5 | inactive | 
CC[C@H](C(=O)[C@H](C)[C@H](O)[C@H](C)CCc1ccc(C)c(O)c1C(=O)O)[C@H]1O[C@](CC)([C@@H]2CC[C@@](O)(CC)[C@H](C)O2)C[C@H]1C | inactive | 
CC(O)(CS(=O)(=O)c1cccc(C(F)(F)F)c1)C(=O)Nc1cccc(C(F)(F)F)c1 (stereo not drawn) | inactive | 
COc1ccc2[nH]c3c(c2c1)CCN=C3C | 1580 nM (active) | 
O=C(O)CP(=O)(O)c1ccc(Cl)cc1 | inactive | 
c1ccc2sc(C3(N4CCCCC4)CCCCC3)cc2c1 | inactive | 
CC(C)c1c(CN(C)[C@@H](C)Cc2ccccc2)n(C)n(-c2ccccc2)c1=O |  | -19.1% [at 25.6 µM] (inactive)
C[C@]12N[C@H](Cc3ccccc31)c1ccccc12 | inactive | 
Cc1cc(=O)n(-c2ccccc2)n1C |  | -12.9% [at 25.6 µM] (inactive)
NCC#Cc1ccccc1 | 3160 nM (active) | 
COc1ccc(C[C@@H]2NC[C@H](O)[C@@H]2OC(C)=O)cc1 | inactive | 
COC1=C[C@H]2C3=C([C@H]2C1=O)[C@H](NC(C)=O)CCc1cc(OC)c(OC)c(OC)c13 | inactive | 
CCOCCN1CCC(OC(C)=O)C(C)C1 (stereo not drawn) | inactive | 
NCCCNCCSP(=O)(O)O | inactive | 
Cc1cccc(NC(=S)NC2CC3CCCC(C2)N3Cc2cccs2)c1 (stereo not drawn) | inactive | 
CC[C@H](C)C(=O)O[C@@H]1[C@H](O)[C@@H]2[C@H](CN3C[C@@H](C)CC[C@@H]3[C@@]2(C)O)[C@@H]2C[C@@]34O[C@@]5(O)[C@@H](OC(=O)[C@](C)(O)CC)CC[C@@]3(C)[C@H]5[C@H](OC(C)=O)[C@@H](OC(C)=O)[C@H]4[C@]12O | inactive | 
C[N+]1([O-])[C@@H]2CC(OC(=O)[C@@H](CO)c3ccccc3)C[C@@H]1[C@H]1O[C@H]12 (stereo partly drawn) | inactive | 
O=S(=O)(O)/C(=C\c1ccccc1)c1ccccc1 (tested in a mixture with another compound) |  | -29% [at 2.29 µM] (inactive)
N#CCCN | inactive | 
CC[C@@]1(c2ccc(N)cc2)CCC(=O)NC1=O | inactive | 
CC(=O)c1ccc2c(c1)N(CCCN(C)C)c1ccccc1S2 | 1580 nM (active) | 
CC(C)c1ccc2c(c1)c(SC(C)(C)C)c(CC(C)(C)C(=O)O)n2Cc1ccc(Cl)cc1 | 25100 nM (active) | 
CN1CCN(c2cc(N3CCCC3)c([N+](=O)[O-])cc2F)CC1 | 355 nM (active) | 

SMILES | AC50 | activity, negative = inhibition
C/C=C1\C[C@H](C)[C@@](O)(CO)C(=O)OCC2=CCN3CC[C@@H](OC1=O)[C@@H]23 | inactive | 
O=c1[nH]oc2c1CCNC2 | inactive | 
Cn1c(O)c(C(c2ccccn2)c2c(O)n(C)c(=S)n(C)c2=O)c(=O)n(C)c1=S | inactive | 
CP(=O)(O)CCCN | inactive | 
OC(c1ccccc1)(c1ccccc1)C1CCNCC1 | inactive | 
CN1C(=O)c2ccccc2Sc2ccc(C(=O)N3CCC4(CC3)OCCO4)cc21 | inactive | 
CCSc1nnc(C(N)Cc2ccccc2)o1 (stereo not drawn) | inactive | 
COc1ccc2[nH]c3c(c2c1)CCNC3 | 3160 nM (active) | 
C[C@H](NC(C)(C)C)C(=O)c1cccc(Cl)c1 | inactive | 
Cc1nnc2ccc(-c3cccc(C(F)(F)F)c3)nn12 | 79.4 nM (active) | 
CCCCC1(CCCC)C(=O)NC(=Nc2cccc(C)c2)NC1=O | inactive | 
NCCCN1CCN(c2ccccc2)CC1 |  | -15.9% [at 11.4 µM] (inactive)
COc1ccc(C(=O)c2c(C)n(CCN3CCOCC3)c3cc(I)ccc23)cc1 | 15800 nM (active) | 
CC(C)c1nccn1Cc1ccc(Cl)cc1Cl |  | -14.7% [at 11.4 µM] (inactive)
C[N+]1(C)[C@@H]2CC[C@H]1CC(OC(=O)[C@@H](CO)c1ccccc1)C2 (stereo partly drawn) | inactive | 
CC(O)(CS(=O)(=O)c1cccc(C(F)(F)F)c1)C(=O)Nc1ccc(C(F)(F)F)cc1 (stereo not drawn) | inactive | 
C[C@@]12CC[C@H]3[C@@H](CC[C@@H]4C[C@H]5S[C@H]5C[C@]43C)[C@H]1CC[C@H]2O | 25.1 nM (active) | 
COC(=O)N1CCN(C(=O)Cc2ccc(Cl)c(Cl)c2)[C@H](CN2CCCC2)C1 | inactive | 
COc1ccc(-n2nc(C(F)(F)F)cc2-c2ccc(Cl)cc2)cc1 | 501 nM (active) | 
COc1ccccc1CN1CCCC2(CCN(C(=O)Oc3ccccc3)CC2)C1 | inactive | 
CC(C)N(CC[C@@](C(N)=O)(c1ccccc1)c1ccccn1)C(C)C | inactive | 
C[C@]12CC[C@@H]3C(=CCc4cc(O)ccc43)[C@@H]1CCC2=O | 10000 nM (active) | 
CN1C(=O)C(=Cc2ccc(N3CCCCC3)o2)C(=O)N(C)C1=S | 1580 nM (active) | 
COc1cc(CCN)c(OC)c(OC)c1 | 3160 nM (active) | 
C[C@]1(O)CC[C@H]2[C@@H]3[C@@H](O)CC4=CC(=O)CC[C@@]4(C)[C@H]3CC[C@]21C |  | 1.44% [at 2.29 µM] (inactive)

SMILES | AC50 | activity, negative = inhibition
CC1=NCCc2c1[nH]c1cc(O)ccc21 | 12600 nM (active) | 
COC(=O)Nc1nc2ccc(Sc3ccccc3)cc2[nH]1 | 794 nM (active) | 
COCC(=O)N1CCC2(CCCN(Cc3ccncc3)C2)CC1 | inactive | 
CCCN(CCC)[C@@H]1CCc2ccc(O)cc2C1 | inactive | 
NP(N)(=O)NC(=O)c1ccc(F)cc1 | inactive | 
NCCCP(=O)(O)O | inactive | 
C[C@@]12CC[C@H](O)C[C@@H]1CC[C@H]1[C@H]2CC[C@@]2(C)[C@@H](C3=CC(=O)OC3)CC[C@]12O | inactive | 
C[C@H]1CC[C@@]2(NC1)O[C@@H]1C[C@H]3[C@@H]4CC[C@@H]5C[C@@H](O)CC[C@@]5(C)[C@@H]4CC[C@]3(C)[C@@H]1[C@@H]2C | inactive | 
O=C1c2ccccc2-c2cc([N+](=O)[O-])c([N+](=O)[O-])cc21 | 251 nM (active) | 
Cc1cc2c(C(F)(F)F)cc(=O)oc2c2c1NCCC2 | 100 nM (active) | 
C[C@]12N[C@@H](Cc3ccccc31)c1ccccc12 | inactive | 
CN1CCC2(CC1)CCN(C(=O)Oc1ccccc1)CC2 | inactive | 
C[C@@H](N)Cn1ccc2cc(F)c(Cl)cc21 | 50.1 nM (active) | 
COc1ccc(C[C@H]2NC[C@H](O)[C@@H]2OC(C)=O)cc1 | inactive | 
CO[C@H]1[C@H](O)[C@H](O[C@@H]2[C@H](Oc3cccc4c(O)c5c(=O)oc6ccc(C)c7c(=O)oc(c34)c5c67)O[C@@H](C)[C@H](O)[C@H]2O)O[C@@H](C)[C@@H]1O |  | -16.6% [at 11.4 µM] (inactive)
N[C@@]1(C(=O)O)CC[C@H](C(=O)O)C1 | inactive | 
CC(C)COc1ccc(C2(C#N)CC[N+](C)(C)CC2)cc1 | inactive | 
C/C(O)=C(/C#N)C(=O)Nc1cc(Br)ccc1Br | 2510 nM (active) | 
C[C@@H]1O[C@H]1P(=O)(O)O | inactive | 
C[C@@]12CC[C@H]3[C@@H](CCC4=CC(=O)CC[C@]43C)[C@H]1CC[C@H]2C(=O)CO | inactive | 
CCOc1ccc(C2C(C#N)=C(N)Oc3c2c(=O)oc2ccccc32)cc1 (stereo not drawn) | 5010 nM (active) | 
O=C1C=C2C=C[C@H]3C[C@@]2(O1)[C@H]1CCCCN31 |  | -3.52% [at 25.6 µM] (inactive)
COc1cc(CCN)ccc1O | inactive | 
C[C@H](N)[C@H](O)c1ccc(O)c(O)c1 | inactive | 
NCc1cc(=O)[nH]o1 | inactive | 

SMILES | AC50 | activity, negative = inhibition
NC(=O)c1cc(N2CC2)c([N+](=O)[O-])cc1[N+](=O)[O-] | inactive | 
[N-]=[N+]=CC(=O)CC[C@H](N)C(=O)O |  | -10.9% [at 11.4 µM] (inactive)
NC[C@@H](Cc1ccccc1)P(=O)(O)O |  | -9.3% [at 11.4 µM] (inactive)
C=C1[C@@H]2C[C@@]3([C@H]1O)[C@H]1C[C@@H]4[C@@]5(C)CC[C@H](O)[C@]4([C@H]1N(CC)C5)[C@H]3C[C@H]2O |  | -12.3% [at 25.6 µM] (inactive)
N[C@@H]1CCc2cc(O)c(O)cc2C1 | inactive | 
CN1CCc2cc3c(cc2[C@@H]1O)OCO3 | inactive | 
C=C[C@@H]1CN2CC[C@H]1C[C@H]2[C@H](O)c1ccnc2ccccc12 |  | -18.2% [at 11.4 µM] (inactive)
O=c1ccc2[nH]cc(C3=CCNCC3)c2[nH]1 | inactive | 
C[N+]1(C)C2CC(OC(=O)C(CO)c3ccccc3)CC1[C@@H]1O[C@H]21 (stereo partly drawn) | inactive | 
C[N+]1([O-])[C@@H]2CC[C@H]1CC(OC(=O)[C@@H](CO)c1ccccc1)C2 (stereo partly drawn) | inactive | 
Cc1c2ccncc2c(C)c2c1[nH]c1ccccc12 | 20 nM (active) | 
CCCCCCCCC(=O)NCc1ccc(O)c(OC)c1 | 12600 nM (active) | 
CCC[C@@H]1CC2=CC(=O)CC[C@]2(C)[C@@H]2CC[C@@]3(C)[C@H](CC[C@]3(O)CCC(=O)O)[C@H]12 | inactive | 
CCN(CC)C1=NC(=[N+](CC)CC)c2ccccc21 | 15800 nM (active) | 
CN1CCCC2(CCN(C(=O)c3csnn3)CC2)C1 | inactive | 
C[C@]12CC[C@H](O)C[C@@H]1CC[C@H]1[C@H]2CC[C@]2(C)C(=O)CC[C@@H]12 | inactive | 
CC(C)NP(=O)(NC(C)C)OP(=O)(NC(C)C)NC(C)C | inactive | 
CN1[C@@H]2CC[C@H]1CC(NC(=O)c1nn(C)c3ccccc13)C2 (stereo partly drawn) | inactive | 
C[N+]1(C)CCc2cc3c(cc2[C@@H]1[C@@H]1OC(=O)c2c1ccc1c2OCO1)OCO3 | inactive | 
COc1ccc2[nH]c(C(=O)c3ccccc3)cc2c1 | 100 nM (active) | 
CN(N=O)C(=O)N[C@H]1C(O)OC(CO)[C@@H](O)[C@H]1O (stereo partly drawn) | inactive | 
C[As+](C)(c1ccc(Br)c([N+](=O)[O-])c1)c1ccc(Br)c([N+](=O)[O-])c1.O=[N+]([O-])O |  | -12.7% [at 11.4 µM] (inactive)
COc1ccc2c(c1)[C@]13CCCC[C@@H]1[C@H](C2)NCC3 | inactive | 
